Reference: paper PMC5540273 (PLoS ONE, 2017)

What was measured:
Settings in all cases: concentration: 1 μM, replicates: in singlicate; n = 1
HIPK3 = system: HIPK3
HIPK4 = system: HIPK4
HPK1 = system: HPK1
HUNK = system: HUNK
ICK = system: ICK
IGF1R = system: IGF1R
IKK-alpha = system: T1, IKK-alpha
T1 construct: gene CHUK

IKK-beta = system: T2, IKK-beta
T2 construct: gene IKBKB

IKK-epsilon = system: T3, IKK-epsilon
T3 construct: gene IKBKE

INSRR = system: INSRR
INSR = system: INSR
IRAK1 = system: IRAK1
IRAK3 = system: IRAK3
IRAK4 = system: IRAK4
ITK = system: ITK
[1] = system: JAK1(JH1domain-catalytic)
[2] = system: JAK1(JH2domain-pseudokinase)
[3] = system: JAK2(JH1domain-catalytic)
[4] = system: JAK3(JH1domain-catalytic)
JNK1 = system: T4, JNK1
T4 construct: gene MAPK8
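Further: KINOMEscan kinase panel screen.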

| SMILES | %Inh (HIPK3) | %Inh (HIPK4) | %Inh (HPK1) | %Inh (HUNK) | %Inh (ICK) | %Inh (IGF1R) | %Inh (IKK-alpha) | %Inh (IKK-beta) | %Inh (IKK-epsilon) | %Inh (INSRR) | %Inh (INSR) | %Inh (IRAK1) | %Inh (IRAK3) | %Inh (IRAK4) | %Inh (ITK) | %Inh [1] | %Inh [2] | %Inh [3] | %Inh [4] | %Inh (JNK1) |
| --- | --- | --- | --- | --- | --- | --- | --- | --- | --- | --- | --- | --- | --- | --- | --- | --- | --- | --- | --- | --- |
| COc1cc(Nc2nccc(N3CCC(NC(=O)C4COc5ccccc5O4)C3)n2)cc(OC)c1OC (centres unmarked) [GSK1379761] | 0% | 0% | 51% | 30% | 0% | 0% | 21% | 0% | 0% | 0% | 0% | 61% | 76% | 0% | 4% | 7% | 21% | 98.5% | 55% | 20% |
| Cc1ccc(Oc2ccc(Nc3ncnc4cc[nH]c34)cc2C)cn1 | 24% | 0% | 0% | 4% | 33% | 0% | 0% | 8% | 50% | 0% | 11% | 6% | 16% | 0% | 0% | 0% | 24% | 18% | 0% | 43% |
| COc1ccc(Nc2nccc(N3CCC(NS(=O)(=O)c4ccc(NC(C)=O)cc4)C3)n2)cc1 (centres unmarked) [GSK1379729] | 14% | 12% | 64% | 0% | 13% | 22% | 12% | 6% | 12% | 21% | 4% | 0% | 17% | 57% | 19% | 66% | 0% | 95.6% | 5% | 20% |
| CCn1c(-c2nonc2N)nc2ccccc21 [SB-693162/GW549034] | 62% | 1% | 7% | 36% | 64% | 0% | 23% | 49% | 29% | 48% | 17% | 0% | 0% | 48% | 0% | 8% | 0% | 0% | 0% | 78% |
| Cc1cc(Nc2nc(-c3cccc(C)n3)nc3ccccc23)ccn1 [GW872411] | 0% | 0% | 0% | 28% | 0% | 0% | 0% | 0% | 0% | 0% | 0% | 0% | 0% | 0% | 0% | 4% | 81% | 0% | 0% | 0% |
| OCCCNc1nccc(-c2c(-c3cccc(C(F)(F)F)c3)nn3cc(C(F)(F)F)ccc23)n1 [GW630813] | 0% | 0% | 27% | 9% | 0% | 8% | 0% | 0% | 14% | 0% | 0% | 29% | 0% | 2% | 0% | 14% | 0% | 0% | 0% | 0% |
| COc1ccc(CNC(=O)NC2CCN(c3ccnc(Nc4ccc(F)cc4)n3)C2)cc1 (centres unmarked) [GSK1379706] | 30% | 8% | 49% | 0% | 0% | 13% | 3% | 0% | 30% | 0% | 17% | 45% | 0% | 0% | 8% | 13% | 0% | 39% | 0% | 19% |
| COc1cc2ncn(-c3cc(OCc4ccncc4Br)c(C(N)=O)s3)c2cc1OC [GW854278] | 15% | 32% | 0% | 0% | 5% | 0% | 6% | 3% | 0% | 7% | 1% | 3% | 27% | 3% | 0% | 0% | 19% | 0% | 0% | 0% |
| Fc1cccc(CSc2nnc(-c3ccc4c(c3)CCO4)o2)c1 | 6% | 0% | 0% | 0% | 0% | 13% | 14% | 10% | 20% | 0% | 23% | 21% | 6% | 100% | 16% | 11% | 0% | 0% | 3% | 8% |
| FC(F)(F)c1ccc(-c2ncn(CCCN3CCOCC3)c2-c2ccncc2)cc1 [SB-217780] | 7% | 0% | 1% | 0% | 64% | 0% | 1% | 0% | 8% | 0% | 0% | 0% | 10% | 0% | 9% | 0% | 0% | 27% | 0% | 55% |
| O=C1NC(=O)C(c2ccccc2)=C1Nc1cccc(O)c1 [SB-390534] | 8% | 2% | 9% | 29% | 10% | 0% | 0% | 0% | 0% | 15% | 0% | 0% | 0% | 0% | 0% | 0% | 17% | 15% | 0% | 22% |
| CCS(=O)(=O)c1ccc(OC)c(Nc2ncc(-c3ccc(F)cc3)o2)c1.Cl [GW591947] | 37% | 0% | 17% | 22% | 0% | 20% | 0% | 1% | 0% | 0% | 0% | 0% | 0% | 3% | 0% | 11% | 0% | 8% | 0% | 2% |
| Cl.NS(=O)(=O)c1cccc(Nc2cc(-c3ccc(F)cc3)n[nH]2)c1 [GW824645] | 18% | 18% | 0% | 58% | 12% | 0% | 1% | 9% | 8% | 0% | 5% | 0% | 0% | 0% | 0% | 0% | 23% | 48% | 0% | 8% |
| COc1ccc(-c2coc3ccc(-c4nnc(SCc5cccc(C#N)c5)o4)cc23)cc1 | 20% | 0% | 0% | 0% | 17% | 0% | 19% | 7% | 0% | 0% | 20% | 0% | 0% | 0% | 0% | 22% | 36% | 12% | 0% | 22% |
| Nc1ncnc2c1ncn2-c1cccc2ccccc12 [SKF-97184] | 0% | 7% | 2% | 45% | 0% | 0% | 16% | 3% | 0% | 0% | 0% | 27% | 0% | 0% | 0% | 1% | 33% | 54% | 19% | 15% |
| COc1cccc(C2=C(N(C)c3ccccc3)C(=O)NC2=O)c1 [SB-334865] | 25% | 0% | 53% | 9% | 0% | 12% | 0% | 14% | 3% | 0% | 0% | 42% | 20% | 24% | 16% | 13% | 0% | 0% | 0% | 30% |

| SMILES | %Inh (HIPK3) | %Inh (HIPK4) | %Inh (HPK1) | %Inh (HUNK) | %Inh (ICK) | %Inh (IGF1R) | %Inh (IKK-alpha) | %Inh (IKK-beta) | %Inh (IKK-epsilon) | %Inh (INSRR) | %Inh (INSR) | %Inh (IRAK1) | %Inh (IRAK3) | %Inh (IRAK4) | %Inh (ITK) | %Inh [1] | %Inh [2] | %Inh [3] | %Inh [4] | %Inh (JNK1) |
| --- | --- | --- | --- | --- | --- | --- | --- | --- | --- | --- | --- | --- | --- | --- | --- | --- | --- | --- | --- | --- |
| Cc1c(Cn2c(C)nn3c(=O)cc(N4CCO[C@H](C)C4)nc23)cccc1C(F)(F)F [GSK2373690] | 30% | 0% | 24% | 4% | 1% | 41% | 0% | 3% | 0% | 14% | 0% | 23% | 14% | 24% | 26% | 21% | 0% | 14% | 0% | 18% |
| CCCC(=O)Nc1n[nH]c2ncc(-c3cccc4ccccc34)cc12 [SB-642057] | 11% | 26% | 31% | 30% | 45% | 16% | 9% | 30% | 27% | 0% | 18% | 77% | 0% | 41% | 15% | 9% | 0% | 0% | 0% | 20% |
| COc1cc(Nc2ccnc3ccc(C(F)(F)F)cc23)cc(OC)c1OC [GW577382] | 18% | 0% | 31% | 30% | 0% | 0% | 21% | 3% | 0% | 4% | 10% | 22% | 6% | 2% | 9% | 8% | 0% | 9% | 100% | 39% |
| COC(=O)c1c(-c2ccccc2)c2cc(Br)ccc2c(=O)n1Cc1ccc(NC(=O)CCC(=O)O)cc1 | 0% | 0% | 0% | 0% | 14% | 0% | 0% | 0% | 0% | 13% | 8% | 8% | 25% | 16% | 12% | 5% | 0% | 0% | 0% | 99% |
| COc1cc(Nc2nccc(N3CCC(NC(=O)C(C)c4ccc(Cl)cc4)C3)n2)cc(OC)c1OC (centres unmarked) [GSK1379757] | 0% | 0% | 37% | 16% | 0% | 13% | 0% | 0% | 23% | 0% | 0% | 41% | 68% | 10% | 11% | 20% | 0% | 86% | 0% | 3% |
| COc1ccc(-n2cnc3c(N)ncnc32)cc1 [SKF-97236] | 12% | 29% | 5% | 0% | 0% | 19% | 0% | 19% | 3% | 2% | 52% | 0% | 12% | 7% | 7% | 5% | 68% | 31% | 27% | 12% |
| Cl.c1ccc(Cn2cnc3cc(Nc4ncnc5ccccc45)ccc32)cc1 [GW272142] | 8% | 0% | 36% | 5% | 0% | 34% | 0% | 12% | 17% | 36% | 0% | 26% | 0% | 15% | 7% | 4% | 0% | 0% | 0% | 13% |
| O=C(Nc1n[nH]c2nc(-c3ccccc3)c(Br)cc12)C1CC1 [SB-708998] | 0% | 6% | 20% | 0% | 0% | 1% | 0% | 5% | 2% | 9% | 7% | 0% | 0% | 6% | 1% | 0% | 0% | 18% | 0% | 29% |
| Cc1cccc(-c2nc(Nc3ccc4c(cnn4C)c3)c3ccccc3n2)n1 [GW876731] | 0% | 14% | 0% | 35% | 10% | 0% | 1% | 13% | 21% | 15% | 0% | 0% | 0% | 0% | 0% | 15% | 16% | 26% | 0% | 1% |
| CN1C(=O)C(Nc2ccccc2)=C(c2ccccc2)C1=O [SB-300079] | 0% | 0% | 0% | 67% | 0% | 0% | 11% | 0% | 0% | 0% | 22% | 16% | 0% | 0% | 0% | 0% | 33% | 42% | 2% | 14% |
| COc1cc2ncn(-c3cc(OCc4ccncc4)c(C(N)=O)s3)c2cc1OC [GSK336313] | 21% | 0% | 21% | 0% | 4% | 0% | 0% | 0% | 26% | 99.3% | 1% | 8% | 0% | 0% | 4% | 6% | 0% | 0% | 0% | 0% |
| COC(=O)c1c(-c2ccccc2)c2cc(C)ccc2c(=O)n1Cc1ccccc1 | 0% | 0% | 0% | 0% | 0% | 5% | 0% | 0% | 0% | 1% | 1% | 21% | 0% | 20% | 1% | 0% | 0% | 0% | 0% | 44% |
| CCS(=O)c1ccc(-c2coc3ccc(-c4nnc(C)o4)cc23)cc1 (centres unmarked) | 21% | 0% | 11% | 0% | 10% | 0% | 10% | 6% | 0% | 0% | 1% | 6% | 0% | 9% | 0% | 1% | 20% | 23% | 0% | 22% |
| Nc1ncnc2c1ncn2-c1ccc(Cl)cc1 [AH2635] | 0% | 0% | 27% | 19% | 0% | 0% | 0% | 0% | 30% | 0% | 0% | 17% | 0% | 0% | 0% | 2% | 0% | 4% | 0% | 0% |
| Nc1n[nH]c2ncc(-c3ccccc3)cc12 [SB-517081] | 12% | 0% | 44% | 13% | 0% | 18% | 27% | 65% | 13% | 0% | 18% | 49% | 3% | 22% | 19% | 4% | 34% | 55% | 0% | 38% |
